# Pf Dd2 inh = inhibitors of Plasmodium falciparum Dd2 growth | P. falciparum Dd2 growth, SYBR Green, 72 h; stronger effect = lower value | activity change, % at 10 µM | actives 2.3% (n = 94,000) | AID 1159554; in the data active = activity change below about -80%; inconclusive = no clear call, values can overlap the other calls
# T cruzi growth-1 = blocks T. cruzi growth in NIH3T3 culture; T. cruzi beta-gal in NIH3T3, GalScreen luminescence, 90 h; inhibition, % at 8.34 µM; actives 5.9% (n = 77,000);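 active = mean inhibition above about 93%, with at least 55% of replicates each passing it, limit read from the data, passing the limit was not always enough; inconclusive = only one of those two conditions holds; inactive = neither condition holds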
# C diff growth = C. difficile growth inhibition | actives 0.25% (n = 86,000) | growth activity, negative = inhibition, % at 16 µg/mL (by protocol) | Clostridium difficile clinical isolate growth, OD600, 24 h; stronger effect = lower value | AID 1259249;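 active = mean growth activity at or below -80% and every replicate also at or below -80%; inconclusive = mean at or below -80% but some replicate above -80%; inactive = mean growth activity above -80%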;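 note: 0% = DMSO wells and -100% = levofloxacin 16 µg/mL wells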
# T cruzi growth-2 = Trypanosoma cruzi proliferation inhibition; shares compounds with T cruzi growth-1; T. cruzi beta-gal in NIH3T3, GalScreen luminescence, 90 h; inhibition, % at 8.35 µM; actives 72% (n = 5,600); AID 651739;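 active = mean replicate inhibition above about 95% and at least 55% of replicates individually reaching it, limit read from the data; inconclusive = only one of the two criteria is met; inactive = neither criterion is met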
# T cruzi growth-3 = inhibitors of T. cruzi proliferation. shares compounds with T cruzi growth-1. T. cruzi beta-gal in NIH3T3, GalScreen luminescence, 90 h. inhibition, % at 2.09 µM. actives 21% (n = 5,600). AID 651740;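 active = mean inhibition above about 95%, with at least 55% of replicates also reaching it, limit read from the data; inconclusive = meets just one of the two conditions; inactive = meets neither condition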;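 note: plate controls were neutral control median for no effect and positive control median for full effect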
# NIH3T3 tox = cytotoxicity in mouse NIH/3T3 fibroblasts; shares compounds with T cruzi growth-1; actives 14% (n = 5,600); NIH/3T3 viability, CellTiter-Glo ATP luminescence, 90 h; AID 651742; cytotoxicity (signal decrease), % at 8.35 µM;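 active = mean signal decrease across replicates above about 35% based on untreated-well scatter, with enough replicates individually passing, limit read from the data; inconclusive = no rule stated though some were filed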;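 note: 0% = median of neutral control wells and 100% = median of positive control wells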
# NIH3T3 tox 2 = kills mouse NIH/3T3 fibroblasts; NIH/3T3 viability, CellTiter-Glo ATP luminescence, 90 h; shares compounds with T cruzi growth-1; AID 651744; inhibition, % at 24.9 µM; actives 56% (n = 5,600);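 active = mean loss of cell viability signal at or above a set limit, and enough replicates individually reaching it; inconclusive = meets only the mean limit or only the replicate share; inactive = meets neither condition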;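 note: 0% = median of neutral control wells and 100% = median of positive control wells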
# * = called active by the depositor; u = inconclusive; x = not tested or not shown. Only some compounds are listed: those with a hit (about 6.7% of all), similar ones and a draw of the others.
SMILES,Pf Dd2 inh,T cruzi growth-1,C diff growth,T cruzi growth-2,T cruzi growth-3,NIH3T3 tox,NIH3T3 tox 2
CC(C)CC#Cc1cnc2c(c1)C(=O)N([C@@H](C)CO)C[C@H](C)[C@@H](CN(C)Cc1ccccc1F)O2,-46,77,-7,x,x,x,x
COCC#Cc1ccc([C@H]2[C@H](CO)N3CCCCN(Cc4cccnc4)C[C@@H]23)cc1,6,102*,1,101*,86,13,5
CC(C)CC#Cc1ccc2c(c1)O[C@H](CN(C)C(=O)Nc1ccccc1)[C@H](C)CN([C@H](C)CO)S2(=O)=O,-65,126*,23,100*,107*,-10,106*
C[C@@H]1CCCCO[C@H](CN(C)Cc2ccc(C(F)(F)F)cc2)[C@@H](C)CN([C@H](C)CO)C(=O)c2cc(NC(=O)CCC(F)(F)F)ccc2O1,-38,-52,-1,x,x,x,x
CN1[C@@H]2c3ccc(-c4cccnc4)c(=O)n3C[C@@H]2[C@@H](CO)[C@@H]1C(=O)NC1Cc2ccccc2C1,-9,-24,-2,x,x,x,x
CC(C)NC(=O)N(C)C[C@H]1Oc2cc(C#Cc3cccc(F)c3)ccc2S(=O)(=O)N([C@@H](C)CO)C[C@H]1C,-42,100,-6,x,x,x,x
C[C@@H]1CN([C@@H](C)CO)S(=O)(=O)c2ccc(C#Cc3ccc(F)cc3)cc2O[C@@H]1CN(C)S(C)(=O)=O,-11,u,-3,91,36,36*,74*
CCC(=O)N(C)C[C@H]1Oc2cc(C#CC3CCCCC3)ccc2S(=O)(=O)N([C@H](C)CO)C[C@@H]1C,-59,108*,-4,102*,70,12,83*
COc1ccc2c3c([nH]c2c1)[C@H](CO)N(C(=O)CN(C)C)CC31CN(CC2CCCC2)C1,-77,x,1,x,x,x,x
C[C@@H]1CN([C@H](C)CO)C(=O)c2cc(C#CC3CCCC3)cnc2O[C@H]1CN(C)S(=O)(=O)c1cccc(F)c1,-60,u,-1,104*,80,32,77*
C[C@@H]1CN([C@@H](C)CO)S(=O)(=O)c2ccc(-c3ccccc3F)cc2O[C@H]1CN(C)Cc1ccncc1,-38,116*,-4,88,97*,65*,101*
COc1ccc(NC(=O)Nc2ccc3c(c2)C(=O)N([C@@H](C)CO)C[C@@H](C)[C@H](CN(C)S(=O)(=O)c2c(C)noc2C)OCCCC[C@@H](C)O3)cc1,-17,-70,-2,x,x,x,x
O=C(Nc1ccc(C(F)(F)F)cc1)N[C@H]1CC[C@@H](CCNC(=O)c2ccccc2F)O[C@H]1CO,-22,139*,2,45,31,-14,-4
C[C@H]1CN([C@@H](C)CO)S(=O)(=O)c2ccc(-c3cncnc3)cc2O[C@@H]1CN(C)Cc1cncnc1,48,25,-4,x,x,x,x
COc1ccc2c3c([nH]c2c1)[C@H](CO)N(Cc1ccccc1)CC31CCN(C(=O)Nc2cccc(F)c2)CC1,-68,x,26,x,x,x,x
C[C@H](CO)N1C[C@H](C)[C@H](CN(C)C(=O)Nc2cccc3ccccc23)Oc2ccc(NC(=O)Nc3cccc4ccccc34)cc2CC1=O,-10,-12,-7,x,x,x,x
COc1ccc(NC(=O)N2CCCCN3[C@@H](CO)[C@H](c4ccc(C#Cc5ccccn5)cc4)[C@@H]3C2)cc1,-85*,103*,7,110*,109*,-24,-7
C[C@@H]1CCCCO[C@H](CN(C)Cc2ccncc2)[C@H](C)CN([C@H](C)CO)C(=O)c2cc(NS(C)(=O)=O)ccc2O1,-2,8,-3,x,x,x,x
CO[C@@H]1CN(C)C(=O)c2cc(NC(=O)NC3CCCCC3)ccc2OC[C@@H](C)NC[C@H]1C,x,-65,x,x,x,x,x
CCCNC(=O)N1[C@@H]2c3ccc(-c4cccc(OC)c4)c(=O)n3C[C@H]1[C@H](CO)[C@H]2C(=O)NC1CCC1,x,9,3,x,x,x,x
COCC#Cc1cnc2c(c1)C(=O)N([C@H](C)CO)C[C@H](C)[C@@H](CN(C)S(C)(=O)=O)O2,26,-86,1,x,x,x,x
C[C@@H]1CCCCO[C@H](CN(C)S(=O)(=O)c2ccccc2)[C@H](C)CN([C@H](C)CO)C(=O)c2cc(NC(=O)Nc3ccc(C(F)(F)F)cc3)ccc2O1,-72,87,-7,x,x,x,x
C[C@@H]1CN([C@@H](C)CO)C(=O)c2cc(NS(=O)(=O)c3ccc(Cl)cc3)ccc2O[C@H]1CN(C)Cc1ccc(-c2ccccc2)cc1,19,109*,11,106*,80,-2,104*
C[C@@H]1CCCCO[C@H](CN(C)S(=O)(=O)c2ccccc2)[C@H](C)CN([C@H](C)CO)C(=O)c2cc(NC(=O)Nc3ccccc3)ccc2O1,-85*,103*,x,113*,61,18,34*
C[C@@H]1CCCCO[C@@H](CN(C)Cc2ccc(C(=O)O)cc2)[C@H](C)CN([C@@H](C)CO)C(=O)c2cc(NC(=O)CCCN(C)C)ccc2O1,44,5,-3,x,x,x,x
SMILES,Pf Dd2 inh,T cruzi growth-1,C diff growth,T cruzi growth-2,T cruzi growth-3,NIH3T3 tox,NIH3T3 tox 2
C[C@@H]1CN([C@@H](C)CO)C(=O)c2ccccc2-c2ccccc2CO[C@H]1CN(C)S(=O)(=O)c1ccc(F)cc1,28,18,x,x,x,x,x
C[C@@H]1CN([C@@H](C)CO)S(=O)(=O)c2ccc(-c3ccc(F)cc3)cc2O[C@@H]1CN(C)C(=O)Nc1ccccc1F,-19,98*,-3,102*,43,-2,24
C[C@H]1CN([C@@H](C)CO)C(=O)c2cc(-c3ccc(F)cc3)cnc2O[C@H]1CN(C)C(=O)c1ccc(F)cc1,x,22,-6,x,x,x,x
C[C@H](O)C#Cc1ccc2c(c1)O[C@H](CN(C)C(=O)Nc1ccccc1)[C@@H](C)CN([C@@H](C)CO)S2(=O)=O,-35,70,0,x,x,x,x
CN1c2ccc(Br)cc2[C@@H]2[C@@H](CCN2C(=O)C2CCOCC2)[C@H]1CO,33,17,1,x,x,x,x
Cc1ccc(S(=O)(=O)Nc2ccc3c(c2)C(=O)N([C@H](C)CO)C[C@H](C)[C@H](CN(C)S(=O)(=O)c2ccc(Cl)cc2)OCCCC[C@H](C)O3)cc1,-64,112*,5,100*,107*,10,8
Cc1noc(C)c1S(=O)(=O)N(C)C[C@H]1OCCCC[C@H](C)Oc2ccc(NC(=O)Nc3ccccc3)cc2C(=O)N([C@@H](C)CO)C[C@@H]1C,u,x,5,x,x,x,x
CCCC#Cc1ccc2c(c1)O[C@@H](CN(C)Cc1ccc3c(c1)OCO3)[C@H](C)CN([C@H](C)CO)S2(=O)=O,x,101*,30,u,104*,59*,103*
C[C@@H]1CN([C@H](C)CO)S(=O)(=O)c2ccc(C3=CCCCC3)cc2O[C@@H]1CN(C)C(=O)C1CCCCC1,-47,127*,-11,96*,92,30,102*
N#C[C@@H]1[C@@H](c2ccccc2C2=CCCCC2)[C@@H](CO)N1C(=O)c1cccc(F)c1,-14,x,8,x,x,x,x
CC(=O)N(C)C[C@H]1Oc2ncc(-c3ccccc3C)cc2C(=O)N([C@@H](C)CO)C[C@H]1C,28,5,-2,x,x,x,x
